Compound activity deposited in PubChem by several laboratories.
Mtb hypoxia inh – reduces hypoxia-regulated biosensor signal in M. tuberculosis; fluorescence inhibition, % (concentration not given with the values); M. tuberculosis hypoxia-regulated fluorescent reporter, fluorescence; 0.1% of 300,000 active; AID 1159583; in the data active means fluorescence inhibition mostly above about 23%, no sharp cut-off; inactive means mostly below about 17%
SSB-PriA inh – blocks PriA binding to SSB C-terminal tail | 0.6% of 430,000 active | AlphaScreen SSBct-PriA binding, biotinylated peptide | inhibition, % at 33 µM; in the data active means inhibition mostly above about 37%, no sharp cut-off; inactive means mostly below about 20%;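 further: plate controls were negative control peptide for no effect and reference peptide for full effect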
Sa ugtP lethal – compounds lethal to S. aureus RN4220 ugtP deletion mutant; AID 1259309; growth inhibition, % (no concentration beside the values); OD600 growth, 16 h; 0.54% of 330,000 active; in the data active means growth inhibition above about 68%;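 further: plate controls were untreated wells for no effect and antibiotic for full effect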
Sa RN4220 lethal – S. aureus RN4220 growth inhibition; OD600, 16 h; inhibition, % (concentration not given with the values); 0.33% of 330,000 active; in the data active means inhibition above about 85%;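 further: plate controls were untreated cells for no effect and reference antibiotic for full effect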
Mtb bLac sens – beta-lactam sensitization of Mtb H37Rv; inhibition, % at 25 µM; AID 434955; M. tuberculosis H37Rv growth with meropenem, percent inhibition; 0.27% of 330,000 active; call rule not given here;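 further: growth measured after seven days incubation then overnight dye step; 0% = bacteria only wells and 100% = bacteria with antibiotic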
* hit, by the source's call; · = no result shown; + = active, no number; ! = a repeat was not active. Sampled rows, rich in hits. Any-hit rate of the full collection: about 1%.

SMILES	Mtb hypoxia inh	SSB-PriA inh	Sa ugtP lethal	Sa RN4220 lethal	Mtb bLac sens
O=C(/C=C/c1ccc([N+](=O)[O-])cc1)Nc1nc2ccc(Cl)cc2s1	·	-10	·	·	·
O=C(Nc1nc(-c2ccccn2)cs1)c1cc(S(=O)(=O)N2CCOCC2)ccc1F	-1	83*	1	8	89
CC1CCN(C(=O)c2[nH]cnc2C(=O)N[C@@H](C)C(=O)OCc2ccccc2)CC1	·	44*	·	·	-6
O=C(CSc1nc(-c2ccccc2)cs1)Nc1ccccc1[N+](=O)[O-]	5	48*	0	1	-5
CCc1nnc(NS(=O)(=O)c2ccc(NC(=S)NC(=O)c3ccc(F)cc3)cc2)s1	8	-4	87*	12	6
CCC[C@@H]1C[C@@H](C(=O)NC(C(C)Cl)[C@H]2O[C@H](SC)[C@H](O)[C@@H](O)[C@H]2O)N(C)C1 (stereo not given in full)	·	-10	·	·	78
Cc1ccccc1OCC(=O)OCC(=O)c1ccc(OCc2ccccc2)cc1	13	-58	6	3	32
CCn1c(-c2ccccc2)cs/c1=N\NC(=O)c1ccncc1	·	1	·	·	·
COc1ccc(C2=Nn3c(nnc3-c3ccccc3OC)SC2)cc1OC	4	1	0	7	3
O=C(CCl)Nc1cc(-c2ccccc2)nn1-c1ccccc1	·	-9	-15	0	99
CC(C)(Oc1ccc(Cl)cc1)C(=O)N(Cc1cccs1)C1CCOCC1	·	-13	·	·	·
CCN(c1ccc(NC(=O)COC(=O)c2cc3ccccc3oc2=O)cc1)C(C)C	-8	54*	0	4	70
O=C(O)C[C@H](CC(=O)NCC1CCN(C(=O)COc2ccccc2)CC1)c1cccs1	·	-10	·	·	·
O=C(c1ccccn1)N1C2CCC1c1cncnc1C2 (stereo not given)	·	-6	·	·	·
CN(C)C(=O)Cn1cc(-c2ccc(F)cc2)cn1	·	38*	·	·	·
N#CC(c1ccc(Cl)cc1)c1ccc2c(C(F)(F)F)cc(C(F)(F)F)nc2n1 (stereo not given)	·	23	101*	101*	98
Cc1cccc2sc(N(CCCn3ccnc3)C(=O)c3ccco3)nc12	·	45*	·	·	·
CCCN1CCCc2cc(CCNC(=O)C(=O)NCc3ccc4c(c3)OCO4)ccc21	·	41	·	·	·
Cc1ccc(-c2cc(C(=O)N3CCC(NC(=O)c4ccc5c(c4)OCO5)CC3)[nH]n2)c(C)c1	·	-4	·	·	·
O=C(Nc1cccnc1)c1cc(-n2cccn2)ccn1	·	-8	·	·	·
CC(C)C[C@@H]1CN=C(N)N1C[C@@H]1CCCN1C[C@@H](C(C)C)N1C[C@@H](Cc2ccccc2)N(CCc2ccc(Cl)c(Cl)c2)C1=N	10	-1	100*	99*	99
O=[N+]([O-])c1ccc(Cl)cc1Sc1nc2ccccc2o1	1	49*	21	23	-6
COc1cccc(CSc2nc(CC(=O)NCCC3=CCCCC3)cc(=O)[nH]2)c1	·	-12	·	·	·
O=C(CSCc1ccc(Br)cc1)N/N=C/c1ccc(Sc2cccc3cccnc23)o1	·	+	·	·	·
Cc1onc(-c2ccccc2Cl)c1C(=O)N1CCc2ncncc2C1	·	-13	·	·	·
SMILES	Mtb hypoxia inh	SSB-PriA inh	Sa ugtP lethal	Sa RN4220 lethal	Mtb bLac sens
O=C(NCc1ccccn1)C(=O)Nc1cccc(N2CCCC2=O)c1	·	-12	·	·	·
Cn1nc([N+](=O)[O-])c(C(C#N)c2nc3ccccc3n2C)c(Cl)c1=O (stereo not given)	11	25	11	12	2
N#Cc1cnc(-c2ccccn2)nc1N	·	83*	·	·	·
CC(C)(C)c1ccc(NC(=O)c2ccccc2)c([N+](=O)[O-])c1	-2	59*	7	1	33
Cc1cc(C)c2nc(N(CCCN(C)C)C(=O)c3ccc4c(c3)CCCC4)sc2c1	19	43*	-24	-15	100
COc1ccc(CCNS(=O)(=O)c2ccc3c(c2)CCN3C(=O)C2CC2)cc1OC	·	13	4	1	-6
NS(=O)(=O)c1cccc(NC(=O)COC(=O)c2ccc(S(=O)(=O)N3CCOCC3)cc2)c1	12*	4	0	2	·
COc1ccc(C2=Nn3c(nnc3-c3ccccn3)SC2)cc1OC	7	83*	-8	5	8
O=c1ccsn1Cc1ccccc1	7	-3	88*	4	1
Cc1cc(N2CCCCC2)n2ncc(-c3ccc(Cl)cc3)c2n1	-10	-35	85*	-1	91
O=C(Nc1nnc(C2CCCO2)s1)c1cccs1 (stereo not given)	-4	-13	0	3	-5
COC(=O)c1sc(-c2ccccc2)cc1NC(=O)c1ccco1	·	6	·	·	·
CN1C=CC=C/C1=C(\C#N)c1nc2ccccc2[nH]1	5	6	9	5	2
CS(=O)(=O)c1ccc(C(O)C(CO)NC(=O)C(Cl)Cl)cc1 (stereo not given)	80*	·	70	44	·
O=C(Nc1nnc(-c2cccs2)o1)c1cccc(F)c1	-1	-1	18	28	91
Cc1ccc(C(=O)CSc2nnc3cc(C)c4ccccc4n23)s1	·	-12	·	·	·
CCCc1nnsc1C(=O)NCCc1nc(-c2ccco2)cn1C	·	-7	·	·	·
O=C(Nc1nc(-c2ccccn2)cs1)c1ccc(N2CCCC2)nn1	·	72*	·	·	·
O=C(O)c1ccccc1NS(=O)(=O)c1ccc(NN=Cc2ccc(F)cc2)c([N+](=O)[O-])c1	4	-4	82	-4	-3
CCN1C(=O)NC2(CCN(CC(=O)Nc3ccc(C(=O)OC)cc3)CC2)C1=O	·	0	·	·	·
COc1cccc(C(=O)Nc2ccccc2N2CCCC2)c1	14	-2	-7	5	-4
CCOCC(=O)NC1CCC(Oc2ccccn2)CC1 (stereo not given)	·	-7	·	·	·
COc1ccc(C=NOCc2ccc(Br)cc2)c(OC)c1	11	-5	87*	-2	·
COc1ccc(C(=O)Nc2cc(C)nn2-c2nc3c(cnn3-c3ccc(C)cc3)c(=O)[nH]2)cc1	·	0	·	·	·
CCCCN(CCCC)C(=O)c1cn(CC)c2cc(N3CCN(C)CC3)c(F)cc2c1=O	5	-2	97*	93*	8
SMILES	Mtb hypoxia inh	SSB-PriA inh	Sa ugtP lethal	Sa RN4220 lethal	Mtb bLac sens
COc1ccc(CCNC(=O)CSc2nc(-c3cccs3)nc3c2c(=O)n(C)c(=O)n3C)cc1OC	·	-18	·	·	·
Cc1nnc(SCC(=O)NNC(=O)COc2ccc(Br)cc2)n1C	32*	8	1	3	-5
CCN(CC)c1ccc(/C=C2/C(=O)ON=C2C)cc1	16	-4	3	5	8
CC(=O)Nc1ccc(NC(=S)NC(=O)/C=C/c2ccco2)cc1	-2	6	86*	4	10
O=C(O)c1ccccc1NS(=O)(=O)c1ccc(NN=Cc2cccc(Cl)c2)c([N+](=O)[O-])c1	8	31	90*	-11	2
Cc1cnnn1-c1ccc(C(=O)Nc2ccc(Cl)cc2Cl)cc1	·	-1	·	·	·
CCCC1CC(C(=O)NC(C(C)Cl)C2OC(SC)C(O)C(O)C2O)N(C)C1 (stereo not given)	44*	-2	100*	100*	85
Cc1ccccc1OCC(=O)OCC(=O)c1ccc(OC(=O)c2ccccc2)cc1	0	67*	3	4	94
CN(CC(=O)NCC#CCN1CCOCC1)S(C)(=O)=O	·	-14	·	·	·
Cn1cccc1C(O)CCNC(=O)COc1ccccc1F (stereo not given)	·	-11	·	·	·
CN1CCCc2cc(CCNC(=O)c3ccc(C(F)(F)F)cc3)ccc21	·	-2	·	·	·
OC(c1ccccn1)(c1ccccn1)c1ccccn1	-1	79*	5	9	2
CCCN(CC(=O)Nc1cc(Cl)cc(Cl)c1)CC(=O)Nc1ccc(F)c(F)c1F	12	-12	91*	89*	7
Cc1nc(C)n(C[C@H](O)COc2ccc3c(c2)CCC3)n1	·	-18	·	·	·
COc1ccc(C(=O)Nc2cc(C)nn2-c2nc3c(cnn3-c3ccc(C)c(C)c3)c(=O)[nH]2)cc1OC	·	91*	·	·	·
